The results in this text go back to PubChem BioAssay.

Active and inactive are the calls of the source.

Assay [1] deals with Plasmodium falciparum Sir2 (PF13_0152, Sir2A). The assay can be described thus: Plasmodium falciparum Sir2A binding compounds – biochemical, small-molecule microarray, 635 nm fluorescence, primary screen (AID 1098).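 Note: score merges spot fluorescence intensity with its signal-to-noise ratio.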 The conditions noted are these: fluorescence 635 nm, higher = more signal.
Assay [2] is described as follows: probe aDKK1 binding to arrayed compounds – biochemical, biotinylated probe, 635/667 nm fluorescence, primary screen (AID 1099).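 Note: score merges 667nm spot fluorescence with signal to noise across triplicate slides; reference of the scale not given here.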 The conditions noted are these: small-molecule microarray, higher = more signal.
Assay [3] in a line: probe aCHRDL2 binding to arrayed compounds – biochemical, biotinylated probe, 635/667 nm fluorescence, primary screen (AID 1100). The conditions noted are these: small-molecule microarray, higher = more signal.
Assay [4] can be described thus: change in splice reporter luminescence, either direction, cell-based, HEK293, spliceosome inhibition project, primary screen (AID 1101).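 Note: HEK293 cells carrying a splicing-competent luciferase reporter gene; test concentration not given here.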 The conditions noted are these: HEK293 splicing luciferase reporter, 24 h, higher = more signal, called active from +8 up or from −8 down. In general terms: A reporter such as luciferase makes a cellular process visible.
For assay [5], the target named is Fibroblast growth factor 10 (Homo sapiens) (UniProt O15520). Kind of assay: compounds binding fibroblast growth factor 10 – biochemical, small-molecule microarray, 635 nm fluorescence, primary screen (AID 1102). The conditions noted are these: FGF10 binding, fluorescence 635 nm, higher = more signal.
For assay [6], the system named is glycogen synthase kinase-3 (GSK3A per assay name; protocol says GSK3B). The assay can be described thus: compounds binding glycogen synthase kinase-3 – biochemical, small-molecule microarray, 635 nm fluorescence, GSK3A, primary screen (AID 1103). Note: the record names both GSK3A and GSK3B. The conditions noted are these: fluorescence 635 nm, higher = more signal.
For assay [7], the target named is Epidermal growth factor receptor (Homo sapiens) (UniProt P00533). Kind of assay: compounds binding epidermal growth factor receptor – biochemical, small-molecule microarray, 635 nm fluorescence, primary screen (AID 1104).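 Note: score merges 667 nm emission intensity with spot signal to noise over triplicate slides.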 The conditions noted are these: EGFR binding, higher = more signal.
For assay [8], the target named is Follistatin-related protein 3 (Homo sapiens) (UniProt O95633). The assay can be described thus: compounds binding follistatin-related protein 3 – biochemical, small-molecule microarray, 635 nm fluorescence, primary screen (AID 1105).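 Note: score merges emission near 667 nm and signal to noise per printed spot across three slides.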 The conditions noted are these: FSTL3 binding, higher = more signal.
The target of assay [9] is Dickkopf-related protein 1 (Homo sapiens) (UniProt O94907). The assay can be described thus: small molecules binding DKK1 protein – biochemical, small-molecule microarray, 635 nm fluorescence scan, primary screen (AID 1106).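 Note: score merges emission near 667 nm with signal to noise over three replicate slides.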 The conditions noted are these: higher = more signal.
Assay [10] deals with Inhibin beta A chain (activin A). The assay can be described thus: small molecules binding activin A – biochemical, small-molecule microarray, 635 nm fluorescence scan, primary screen (AID 1107).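 Note: mouse activin A protein probed at 4.33 µg/mL on printed slides; score merges bound-protein fluorescence near 667 nm with spot signal-to-noise.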 The conditions noted are these: INHBA, higher = more signal.

Chain of Fibroblast growth factor 10 (Homo sapiens) (O15520 whole entry, looked up): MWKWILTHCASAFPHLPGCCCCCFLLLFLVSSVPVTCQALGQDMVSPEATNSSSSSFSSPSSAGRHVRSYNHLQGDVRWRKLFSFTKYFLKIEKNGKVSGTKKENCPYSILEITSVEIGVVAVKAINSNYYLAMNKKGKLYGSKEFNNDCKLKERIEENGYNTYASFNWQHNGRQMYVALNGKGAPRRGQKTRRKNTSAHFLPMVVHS
Chain of Dickkopf-related protein 1 (Homo sapiens) (O94907 whole entry, looked up): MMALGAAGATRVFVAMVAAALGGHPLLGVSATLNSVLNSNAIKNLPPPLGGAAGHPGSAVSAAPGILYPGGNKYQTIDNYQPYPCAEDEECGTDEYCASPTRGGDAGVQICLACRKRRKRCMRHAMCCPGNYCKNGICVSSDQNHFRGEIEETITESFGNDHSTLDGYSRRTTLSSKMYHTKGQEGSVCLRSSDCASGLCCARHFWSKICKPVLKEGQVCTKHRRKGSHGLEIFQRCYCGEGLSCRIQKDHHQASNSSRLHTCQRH
Chain of Epidermal growth factor receptor (Homo sapiens) (P00533 whole entry, looked up): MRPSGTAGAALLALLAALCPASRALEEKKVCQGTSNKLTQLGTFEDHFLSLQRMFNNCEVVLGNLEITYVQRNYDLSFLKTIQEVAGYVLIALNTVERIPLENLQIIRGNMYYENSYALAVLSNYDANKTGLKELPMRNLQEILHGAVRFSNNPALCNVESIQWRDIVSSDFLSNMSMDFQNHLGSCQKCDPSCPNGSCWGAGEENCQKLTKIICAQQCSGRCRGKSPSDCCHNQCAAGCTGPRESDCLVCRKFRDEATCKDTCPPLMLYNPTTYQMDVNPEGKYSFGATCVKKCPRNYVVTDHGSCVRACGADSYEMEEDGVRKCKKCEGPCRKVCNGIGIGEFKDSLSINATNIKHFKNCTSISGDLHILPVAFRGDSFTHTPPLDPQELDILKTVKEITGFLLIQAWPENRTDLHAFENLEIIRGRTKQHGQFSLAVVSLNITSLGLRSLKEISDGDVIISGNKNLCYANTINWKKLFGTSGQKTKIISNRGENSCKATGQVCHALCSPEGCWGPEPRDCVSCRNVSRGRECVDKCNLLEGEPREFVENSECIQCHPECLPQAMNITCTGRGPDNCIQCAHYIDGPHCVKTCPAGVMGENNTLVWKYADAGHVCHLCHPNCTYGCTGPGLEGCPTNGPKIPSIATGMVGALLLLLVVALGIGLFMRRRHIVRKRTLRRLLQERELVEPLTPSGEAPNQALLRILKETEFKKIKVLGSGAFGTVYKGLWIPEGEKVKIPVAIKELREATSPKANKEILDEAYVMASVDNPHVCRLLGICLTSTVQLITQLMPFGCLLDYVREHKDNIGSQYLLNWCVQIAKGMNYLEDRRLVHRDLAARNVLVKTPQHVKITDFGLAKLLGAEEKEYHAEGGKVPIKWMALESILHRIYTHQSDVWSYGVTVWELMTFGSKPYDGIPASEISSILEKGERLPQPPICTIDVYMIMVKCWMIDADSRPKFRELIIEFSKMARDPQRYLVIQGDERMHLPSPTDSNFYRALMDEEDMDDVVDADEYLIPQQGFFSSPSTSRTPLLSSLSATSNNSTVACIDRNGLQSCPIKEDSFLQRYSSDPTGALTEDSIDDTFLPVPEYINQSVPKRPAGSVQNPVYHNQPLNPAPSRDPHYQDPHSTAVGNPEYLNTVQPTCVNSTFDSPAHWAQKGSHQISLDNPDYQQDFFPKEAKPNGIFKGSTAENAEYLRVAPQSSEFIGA
Chain of Follistatin-related protein 3 (Homo sapiens) (O95633 whole entry, looked up): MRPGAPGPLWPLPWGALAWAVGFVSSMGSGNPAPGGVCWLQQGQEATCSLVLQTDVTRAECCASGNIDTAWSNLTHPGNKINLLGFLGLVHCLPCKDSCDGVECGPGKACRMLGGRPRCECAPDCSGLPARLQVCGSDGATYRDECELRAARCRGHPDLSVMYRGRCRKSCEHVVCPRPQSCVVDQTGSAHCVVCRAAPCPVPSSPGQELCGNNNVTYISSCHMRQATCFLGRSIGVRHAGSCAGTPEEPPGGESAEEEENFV

`COC(=O)[C@@]1(Cc2ccc(OC)cc2)[C@H]2c3cc(C(=O)N4CCCC4)n(Cc4ccc(OC)c(OC)c4)c3C[C@H]2CN1C(=O)c1ccccc1`: the composite z-score in assay [1] was 1.04; in assay [2] it was 1.56; in [3], 0.9; in [5], 0.784; in assay [6], 1.17; in assay [7] it was 1.34. In addition, the composite z-score in assay [8] was 1.42; in assay [9], 0.56; in [10] it was 1.01. Besides, the z-score in [4] is -1.81 (inactive).

Turning to `NCCCCCNC(=O)[C@@H]1C[C@@H]2C(=O)NCC(=O)N2[C@@H]1c1ccc(O)cc1`, the composite z-score is 1.15 in [1]; -0.0246 in assay [2]; -0.128 in assay [3]; 1.49 in assay [5]; 1.32 in [6]; -0.318 in assay [7]. In addition, the values for the composite z-score in assay [8], in assay [9] and in assay [10] were 1.22, 1.63 and 0.294, respectively. Moreover, the z-score in assay [4] was -0.0882 (inactive).

Regarding `O=C1C[C@]2(c3ccc([N+](=O)[O-])cc3)C(=O)N(CCN3CCOCC3)c3cc(CO)ccc3[C@H]2N1C1CCCCC1`, the composite z-score in assay [1] was 0.781; in assay [2], 0.42; in [3], 0.828; in assay [5], -0.142; in assay [6], -0.587; in [7], -0.517. For the same compound, the composite z-score in [8] is -0.875; in assay [9], -0.877; in assay [10], 0.342. In addition, in assay [4], the z-score is -1.05 (inactive).

As for `COC(=O)C=C(CC(O)c1cccc(Cl)c1)OC` (stereo not given), the composite z-score was -0.02 in assay [1]; 1.5 in assay [2]; 0.48 in assay [3]; 0.182 in assay [5]; -0.134 in [6]; -0.485 in assay [7]. Further, the composite z-score in [8] is -0.374; in assay [9], -0.186; in assay [10], 1.14. In assay [4], the z-score is -1.12 (inactive).

As to `COCCOC(=O)N1C(=O)[C@@]2(c3cc(C#CCCO)ccc31)[C@H](C(=O)N1CCN(c3ncccn3)CC1)[C@H]1C(=O)O[C@H](c3ccccc3)[C@H](c3ccccc3)N1[C@@H]2c1ccccc1OCCO`, the composite z-score in [1] is 0.748; in assay [2] it was 0.293; in [3] it was -0.0474; in assay [5], 0.727; in [6] it was 1.26; in assay [7] it was 0.688. Besides, the figures for the composite z-score in [8], in assay [9] and in assay [10] were 0.751, 0.547 and 0.487, respectively. The z-score in assay [4] is -0.32 (inactive).

With `CCCC=C(CCC)[C@@H](NC(=O)Oc1ccc(F)cc1)c1ccc(C(=O)OC)cc1`, the composite z-score is 0.217 in assay [1]; 0.346 in [2]; 0.893 in assay [3]; 0.441 in assay [5]; -0.102 in assay [6]; 0.267 in assay [7]. The figures for the composite z-score in assay [8], in assay [9] and in assay [10] were 0.495, -0.284 and 0.602, respectively. Also, the z-score in assay [4] was -1.86 (inactive).

Consider `[N-]=[N+]=NCc1ccccc1C[C@@]1(C(=O)NCC(O)CO)N=C(c2ccc(OCCCO)cc2)O[C@@H]1c1ccccc1N=[N+]=[N-]` (stereo not given in full), for which the composite z-score in [1] was 0.991; in [2], 1.03; in assay [3] it was 1.38; in [5], 1.01; in assay [6], 0.364; in [7], -0.0087. Also, the composite z-score in assay [8] is 0.348; in assay [9], -0.504; in assay [10] it was 1.2. Further, the z-score in [4] is 0.561 (inactive).

As for `C=CC[C@@]1(C(=O)N(C)C)N=C(c2ccc(OCCCO)cc2)O[C@@H]1c1ccccc1N=[N+]=[N-]`, the composite z-score was found to be 1.59 in assay [1]; 1.33 in assay [2]; 1.35 in assay [3]; 0.826 in assay [5]; 1.2 in [6]; 0.145 in [7]. Moreover, the composite z-score in assay [8] was found to be 0.884; in [9], 0.368; in assay [10] it was 0.636. Moreover, the z-score in assay [4] was -1.2 (inactive).

Consider `C#CCN(CC=C(C)C)[C@H](CO)c1ccccc1`, for which the composite z-score is -0.383 in assay [1]; -0.127 in assay [2]; -0.209 in assay [3]; -0.0443 in [5]; 0.81 in [6]; 0.372 in [7]. In addition, the composite z-score in [8] came out at 0.0894; in assay [9] it was 0.352; in assay [10] it was 0.942. Also, in assay [4], the z-score is -1.21 (inactive).

For `[N-]=[N+]=NCc1ccccc1[C@@H]1OC(c2ccc(OCCCO)cc2)=N[C@]1(CCS(=O)(=O)c1ccccc1)C(=O)NCCN1CCOCC1`, the composite z-score was found to be 0.916 in assay [1]; 0.934 in [2]; 0.952 in [3]; 1.42 in [5]; 1.05 in assay [6]; 0.778 in [7]. Besides, the composite z-score in assay [8] turned out to be 1.46; in assay [9], 0.535; in assay [10] it was 0.745. In addition, the z-score in assay [4] was -0.406 (inactive).

For `CCOC(=O)C[C@H]1[C@H](OC(=O)Cc2ccc3c(c2)OCO3)[C@@H](NC(=O)c2ccc3ccccc3c2)c2cc(OCCCO)ccc2N1C(=O)c1ccccc1`, the composite z-score is 0.622 in [1]; -0.0805 in assay [2]; -0.205 in [3]; 0.47 in assay [5]; 0.213 in assay [6]; 0.188 in assay [7]. Besides, the composite z-score came out at 0.433 in assay [8], 0.295 in assay [9] and 0.405 in [10]. Moreover, the z-score in [4] was -0.547 (inactive).
